According to PubChem BioAssay AID485364 (National Center for Advancing Translational Sciences (NCATS), 2010):
The campaign covered roughly 360,000 compounds. About 11,000 (3.1%) were called active. A call without a number means that no potency is given here. Inconclusive results (about 4%) are left out. The call rests on the fitted dose curve; in most records, active means well fitted inhibition curve with a large enough effect; inconclusive means small, poorly fitted or top-dose-only effect; inactive means no such curve, though single readings can be large or run the other way. For the sample, actives were picked, then their nearest neighbours and some compounds at random.

Target: Schistosoma mansoni thioredoxin glutathione reductase (TGR) (UniProt Q962Y6)
Assay: qHTS Assay for the Inhibitors of Schistosoma Mansoni Peroxiredoxins; further: nearly all actives have a fitted effect of over 60% in size
Settings: purified TGR, DTNB reduction, TNB absorbance 405 nm; series mostly up to 114 µM
Summary of the method: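 Kinetic colorimetric format: TGR-catalysed, NADPH-driven DTNB reduction monitored via TNB absorbance. Enzyme dispensed at 20 nM; compound exposure 15 min at room temperature before reaction start.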
Potency means the concentration at half of the fitted maximal effect.

Compound | Potency
CC(=O)c1ccc(NC(=O)CSc2nc(-c3ccccc3F)nc3c2c(=O)n(C)c(=O)n3C)cc1 | inactive
CCOc1ccc(OCC)c(NC(=O)CN(c2ccc(C)cc2)S(=O)(=O)c2c(C)n[nH]c2C)c1 | inactive
Cc1onc(C(=O)Nc2ccc3c(c2)OCO3)c1[N+](=O)[O-] | inactive
O=C(Nc1cc(Cl)cc(Cl)c1)c1ccc2c(c1)N(Cc1cccc(Cl)c1)C(=O)c1ccccc1S2=O (configuration not stated) | inactive
Cc1nc(-c2ccccc2)sc1C(=O)/C=C/N(C)C | inactive
CCn1cc(C(=O)NCc2ccccc2)c(=O)c2cc(S(=O)(=O)N3CCCCC3)ccc21 | inactive
CN(C)S(=O)(=O)c1ccc(NC(=O)N2CCOCC2)cc1 | inactive
Cc1nn(CC(=O)NCc2ccccn2)c(C)c1[N+](=O)[O-] | inactive
Cc1ccc(-c2csc(N(Cc3ccco3)C(=O)c3cccs3)n2)cc1 | inactive
CCN(CC)CCNC(=O)c1cc2c(=O)oc3ccc(C)cc3c2s1 | inactive
CCOc1ccc(C2C(C#N)=C(N)N(N(C)C)C3=C2C(=O)CCC3)cc1 (configuration not stated) | inactive
CCOc1[nH]n(-c2ccc(Cl)cc2)c(=O)c1C=Nc1ccc(O)cc1 | inactive
O=S(=O)(NCCc1nnc2ccc(SCc3ccc(Cl)cc3Cl)nn12)c1ccccc1 | inactive
CCOC(=O)C1=C(O)/C(=C/c2ccc(OCC(=O)Nc3ccc(C)cc3)cc2)N=C1C | inactive
CCOCCc1nn2c(=O)cc(COC(=O)CNC(=O)c3ccc(C(C)(C)C)cc3)nc2s1 | inactive
COc1ccc(C(C)=O)cc1COC(=O)Cn1cnc2ccccc2c1=O | 39.8 µM (active)
CCC(C)NC(=O)Cn1c(=O)n(-c2ccc(Cl)cc2)c(=O)c2c3c(sc21)CCCC3 (configuration not stated) | inactive
O=c1cc2nc(-c3ccccc3)nc(SCCOc3ccc(Cl)cc3)n2[nH]1 | inactive
COc1ccccc1OCC(=O)OCc1cc(-c2ccco2)on1 | 56.2 µM (active)
CCOc1ccc(NC(=O)Cn2c(C)ccc(C#N)c2=O)cc1 | inactive
COc1ccc(CNC(=O)Cn2nnc(-c3ccc(S(C)(=O)=O)cc3)n2)cc1 | inactive
Cc1nc(CN2CCN(C(=O)CCc3nnc(Cc4c[nH]c5ccccc45)o3)CC2)cs1 | 39.8 µM (active)
O=C(NCc1ccco1)c1cnn2c(C(F)(F)F)cc(-c3ccco3)nc12 | 50.1 µM (active)
CCOC(=O)c1ccccc1NC(=O)CCc1c(C)nc2c(c1C)c(=O)n(C)c(=O)n2C | inactive
COc1ccc(CN2CCCC(N3CCc4ccccc4C3)C2)c(O)c1 (configuration not stated) | inactive

Compound | Potency
COc1ccc(-c2noc(-c3ccc(N4CCN(c5ccccc5)CC4)c([N+](=O)[O-])c3)n2)cc1OC | inactive
O=C1CC(Sc2ncn[nH]2)C(=O)N1c1ccccc1 (configuration not stated) | 0.501 µM (active)
CCOC(=O)C(=O)Nc1nc(-c2ccccc2)c(CC)s1 | inactive
O=[N+]([O-])c1c(NCCO)cc(Sc2nc3ccccc3s2)c2nonc12 | 0.1 µM (active)
Cc1cc(C)cc(OC(C)C(=O)Nc2nc3c(s2)CCCC3)c1 (configuration not stated) | inactive
C=CCn1c(SCc2ccc(C(=O)NCCO)cc2)nc2ccccc2c1=O | inactive
CCN(Cc1ccccc1)S(=O)(=O)c1ccc2c(c1)CCCN2C(C)=O | inactive
COc1ccc(CNC(=O)c2ccc(NC(=O)N3CC4CCCN4c4ccccc43)cc2)cc1 (configuration not stated) | inactive
O=C(CSCc1cnn(-c2ccccc2)c1-n1cccc1)NCc1ccccc1Br | inactive
COc1ccc(Cn2ccc3nc(C)c(C(=O)Nc4ccc(C)c(F)c4)cc3c2=O)cc1 | inactive
C1=C(N2CCOCC2)/C(=C/c2nc3ccccc3[nH]2)CC1 | 5.62 µM (active)
COC(=O)c1c(NC(=O)CCCOc2ccccc2)sc2c1CCC(C)C2 (configuration not stated) | inactive
Cc1ccccc1CN1C(=O)c2ccccc2Sc2ccc(C(=O)NCCCN3CCOCC3)cc21 | inactive
CC(C)CC(=O)NCC(c1ccc2c(c1)OCO2)N1CCN(c2ccc(F)cc2)CC1 (configuration not stated) | inactive
COc1cccc(Nc2nc3ccccc3c3nncn23)c1 | inactive
CCOc1ccccc1NC(=O)CCn1cnnn1 | inactive
CCCCCCn1nnc2sc(-c3ccccc3)cc2c1=O | inactive
CC(C)c1ccc(OCC(=O)N(Cc2ccc(N(C)C)cc2)C2CCS(=O)(=O)C2)cc1 (configuration not stated) | inactive
COC(C(=O)NCc1ccccc1C)c1ccccc1 (configuration not stated) | inactive
Nc1c(N(Cc2ccco2)C(=O)c2cccc(F)c2)c(=O)[nH]c(=O)n1Cc1ccccc1 | inactive
Cc1cccc(C)c1NC(=O)CS(=O)CC(=O)N1CCN(c2ccccc2)CC1 (configuration not stated) | inactive
COc1cc(C(=O)NCC(c2ccc(Cl)cc2)N2CCOCC2)cc(OC)c1OC (configuration not stated) | inactive
CCOc1cc(NC(=O)CCl)c(OCC)cc1NC(C)=O | 44.7 µM (active)
O=C(NCc1ccco1)/C(=C/c1ccco1)NC(=O)c1ccccc1 | 39.8 µM (active)
CC(=O)N1CCCc2cc(S(=O)(=O)N3CCC(C(=O)NCc4ccc(C)cc4)CC3)ccc21 | inactive

Compound | Potency
O=C(NCc1ccc2c(c1)CCN2C(=O)c1ccccc1)c1ccccc1 | inactive
O=C(C1CC(=O)N(c2ccc(F)cc2)C1)N1CCN(c2ccccc2)CC1 (configuration not stated) | inactive
CCOC(=O)c1c(-c2ccccc2)oc2cc(Br)c(O)c(C=O)c12 | 15.8 µM (active)
COc1ccc(-n2c(=O)c3c(c4cc(OC)ccc4n3C)n(Cc3cccc(C)c3)c2=O)cc1 | inactive
COc1ccc(C(=O)NCc2nnc(SCCOc3ccccc3)n2C)cc1 | inactive
O=C1c2ccccc2C(=O)N1CCOc1ccc(F)cc1 | inactive
Cc1cccc(Oc2c([N+](=O)[O-])c(=O)n(C)c3ccccc23)c1 | 3.98 µM (active)
COc1ccc(-n2nc(C(=O)NCCc3ccc(Cl)cc3)c3c4ccccc4n(C)c3c2=O)cc1Cl | inactive
COc1ccc(Cn2c(C(=O)O)c(CNCCc3cccs3)c3ccc(OC)cc32)cc1 | inactive
COc1ccccc1C(=O)NCCn1cc(SCc2ccccc2Cl)c2ccccc21 | inactive
O=C(Nc1ccc(Oc2ccccc2)cc1)C1CCN(S(=O)(=O)c2ccc(Cl)cc2)CC1 | inactive
COc1ccc(C2C(C(C)=O)=C(O)C(=O)N2c2nccs2)cc1 (configuration not stated) | inactive
Cc1c(Cl)cccc1NC(=O)N1CCN(C(=O)c2nsc3ccccc23)CC1 | inactive
O=C(CSc1nnc(-c2cccnc2)n1Cc1ccco1)c1ccc(Cl)c(Cl)c1 | 22.4 µM (active)
COc1cccc(CNC(=O)C(NS(=O)(=O)c2ccc3nc(C)sc3c2)C(C)C)c1 (configuration not stated) | inactive
COc1ccc(C2c3c(oc4ccccc4c3=O)C(=O)N2Cc2ccc3c(c2)OCO3)cc1 (configuration not stated) | inactive
CCc1ccccc1NC(=O)N1CCC2(CC1)Oc1ccccc1C(=O)N2Cc1ccccc1F | inactive
Cc1cccc(N2CCN(C(=O)c3ccc4c(c3)CCN4S(=O)(=O)c3ccccc3)CC2)c1C | inactive
CCCN1CN=C(NS(=O)(=O)c2ccc(NC(C)=O)cc2)NC1 | inactive
CCCC12CN3CC(CCC)(CN(C1)C3c1c[nH]c3ccc(OC)cc13)C2=O (configuration not stated) | inactive
Cc1ccc2nc(SCC(=O)Nc3cccc4ccccc34)nc(=O)n2c1 | inactive
O=C(CSc1nc(-c2ccccc2)cs1)Nc1cccc([N+](=O)[O-])c1 | inactive
Cc1cc([N+](=O)[O-])c(-c2ccc(/C=N/n3cnnc3)o2)cc1Cl | 50.1 µM (active)
COc1cc(C(=O)N2CCN(C(=O)COc3cccc(C)c3)CC2)cc(OC)c1OC | inactive
COc1cccc(N(CC(=O)N2CCc3ccccc3C2)S(C)(=O)=O)c1 | inactive

Compound | Potency
O=C(Nc1nnc(C2CC(=O)N(c3ccc(Cl)cc3)C2)s1)c1ccco1 (configuration not stated) | inactive
COc1ccc(CNC(=O)CSc2nc3ccccc3nc2Cc2ccccc2)cc1 | inactive
CC(C)Cn1c(=O)c2ccccc2n2c(CCC(=O)N3CCN(c4cccc(Cl)c4)CC3)nnc12 | inactive
O=S(=O)(c1ccc(Br)cc1)c1nc(-c2ccccc2)oc1N1CCOCC1 | inactive
O=C1CC(c2ccccc2)C(=O)N1c1cccc(O)c1 (configuration not stated) | inactive
Cc1cccc(-c2nnc(SCC(=O)N3CCCc4ccccc43)o2)c1 | inactive
Brc1ccc2c(c1)NC(c1cccnc1)=NC(c1ccccc1)=N2 | inactive
Cc1ccc(Cl)cc1NC(=O)/C(C#N)=C\c1cn(Cc2ccc(F)cc2)c2ccccc12 | inactive
NC(=O)c1ccsc1NC(=O)c1ccco1 | 44.7 µM (active)
Cc1ccc(C)c(OCC(=O)Nc2sc3c(c2C#N)CCCC3)c1C | inactive
O=C(CCCCn1c(=O)c2ccccc2n(CC(=O)Nc2cccc(C(F)(F)F)c2)c1=O)NCc1ccc2c(c1)OCO2 | inactive
CCc1ccccc1N1CC(c2nc3ccccc3n2CCCCOc2ccccc2)CC1=O (configuration not stated) | inactive
COc1cc(NC(=O)CSc2nc3nc(C)c(Cc4ccc(C)cc4)c(C)n3n2)cc(OC)c1OC | inactive
Cc1cc(=O)n2[nH]c(-c3sccc3-n3c(C)ccc3C)cc2n1 | 31.6 µM (active)
Cc1nnc(SCc2cc(=O)c3cc(F)ccc3[nH]2)n1C | inactive
CC(=O)Nc1ccc(S(=O)(=O)N2CCn3cccc3C2C)cc1 (configuration not stated) | 44.7 µM (active)
CCN(CC(=O)NC(=O)NCc1ccccc1)Cc1nc2ccccc2c(=O)[nH]1 | 89.1 µM (active)
Cc1ccc(C(=O)N2CCc3cc(CNC(=O)c4ccc(Br)cc4)ccc32)cc1 | inactive
COc1ccccc1CNC(=O)C(Cc1ccccc1)NS(=O)(=O)c1ccc2c(c1)oc(=O)n2C (configuration not stated) | inactive
C/C(=N/OC(=O)c1c(-c2c(F)cccc2Cl)noc1C)c1cnccn1 | inactive
COc1ccccc1-c1cc2nc(C)c(CCC(=O)O)c(C)n2n1 | inactive
CCOc1ccc(NC(=O)CC2C(=O)N(c3cccc(OC)c3)C(=O)N2C2CCCCC2)cc1 (configuration not stated) | inactive
